Casp6 inh: blocks human caspase-6 cleavage activity; P55212; purified caspase-6, Z-VEID-R110 cleavage fluorescence; inhibition, % at 12.5 µM; 350,000 compounds, 0.53% hits; AID 686996;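 active = mean inhibition across replicates at least about 35%, with every replicate also reaching that limit, limit read from the data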;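 note: 0% = median of neutral control wells and 100% = no fluorescence left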
RAD52 anneal inh: inhibitors of human RAD52 DNA annealing; P43351; recombinant RAD52 DNA annealing, FRET fluorescence; inhibition, % at 18.7 µM; 360,000 compounds, 0.46% hits;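 active = every replicate showing at least 50% inhibition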
Target sequence (P43351 whole entry, looked up): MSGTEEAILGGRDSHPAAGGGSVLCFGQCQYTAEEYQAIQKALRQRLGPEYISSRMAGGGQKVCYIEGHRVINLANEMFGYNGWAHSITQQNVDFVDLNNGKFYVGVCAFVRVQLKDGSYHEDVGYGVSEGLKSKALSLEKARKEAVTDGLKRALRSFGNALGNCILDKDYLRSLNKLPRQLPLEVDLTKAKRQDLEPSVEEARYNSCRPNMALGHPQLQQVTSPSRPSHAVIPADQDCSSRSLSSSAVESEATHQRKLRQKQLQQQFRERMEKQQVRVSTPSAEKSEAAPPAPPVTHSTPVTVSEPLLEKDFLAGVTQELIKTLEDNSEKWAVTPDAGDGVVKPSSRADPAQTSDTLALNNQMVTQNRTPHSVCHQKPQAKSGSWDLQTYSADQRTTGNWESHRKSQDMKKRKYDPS
NSD2 inh: NSD2 (human) methyltransferase inhibition. O96028. NSD2 peptide methylation, AlphaScreen, 120 min. inhibition, % at 12.5 µM. 310,000 compounds, 0.54% hits. AID 743445; in the data active = inhibition above about 50%
rRNA inh HTS: inhibitors of bacterial rRNA selective over humanized ribosomes; 350,000 compounds, 1.6% hits; E. coli WT GFP vs humanized-ribosome RFP mutants, fluorescence, 24 h; hits give low values; DMSO median 0, no signal -100; AID 720706; GFP signal change (wild-type ribosome), % (concentration not given with the values);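 active = significant combined selectivity score with lowered wild-type GFP, culture density cut under 30%, mutant RFP and density less affected; inactive = any of these conditions unmet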
MLL AF4-AF9 inh: blocks AF4 peptide binding to human AF9 | P42568 | AlphaScreen, biotin-AF4 peptide binding to FLAG-AF9 | inhibition, % at 10 µM | 350,000 compounds, 0.47% hits | AID 651704;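 active = every replicate reaching a set inhibition limit, whatever the replicate mean, cut at about 25% in these data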;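 note: 0% = plate neutral control median and 100% = total signal loss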
Starred values were filed as active, the others as inactive; ? = inconclusive; / = not tested or not shown; + = active, no number. This is a sample that favours compounds with a hit; in the whole collection about 2.5% have one here.

SMILES | Casp6 inh | RAD52 anneal inh | NSD2 inh | rRNA inh HTS | MLL AF4-AF9 inh
Cc1ccc(NC(=S)NC(=O)c2ccc(F)cc2)cc1S(=O)(=O)Nc1ccccc1Cl | -2 | -38 | -3 | -26* | -1
Cc1ccc(Oc2c(CO)c(-c3ccccc3)nn2C)cc1 | -1 | -11 | -1 | -24* | -2
CCN(CC)c1ccc(/C=N/NS(=O)(=O)c2cccc([N+](=O)[O-])c2)cc1 | / | / | 17 | / | /
O=C1C(Cl)=C(NCc2cccnc2)C(=O)c2ccccc21 | 87* | -5 | 48 | -18 | 5
COc1ccc(OC)c(C(=O)Nc2ccc3[nH]ccc3c2)c1 | 1 | -8 | 2 | -23* | 2
CCN(CC)CCOC(=O)/C=C/c1ccccc1 | 4 | 9 | 1 | 9 | -3
Cc1cc2c(cc1C)N1C(=N)/C(=C\c3coc4ccccc4c3=O)C(=O)N=C1S2 | / | / | -1 | / | /
Brc1ccc(N/N=C(/N=Nc2nn[nH]n2)c2ccccc2)cc1 | 19 | -11 | 49 | -56 | 41*
COc1cccc(-c2ccc3n(c2=O)C[C@@H]2[C@@H](CO)[C@H](C(=O)N4CCOCC4)N[C@H]32)c1 | -2 | -6 | / | -1 | 0
CC1C/C(=C/c2ccncc2)C(=O)/C(=C/c2ccncc2)C1 (centres undefined) | 6 | -12 | / | -22* | -20
O=C(CSc1nc2ccccc2s1)NCc1cc([N+](=O)[O-])ccc1O | 3 | -7 | / | -31* | -7
O=C(/C=C/c1ccccc1)NCc1cccnc1 | -2 | -7 | -2 | -5 | -2
Cc1cccc(/C=C\c2nc3ccccc3c(=O)[nH]2)c1 | 1 | -25 | -2 | 18 | 7
O=C(/C=C/c1ccc(Cl)cc1Cl)Nc1ccc(-c2nnc3n2CCCCC3)cc1 | / | / | 0 | / | /
O=C(NCCc1ccc(Cl)cc1)c1ccc2[nH]c(=O)c(=O)[nH]c2c1 | 5 | -27 | -1 | -25* | -1
CCOC(=O)C1CCCN(C(=O)C(=O)Nc2ccc3nc4n(c(=O)c3c2)CCCCC4)C1 (centres undefined) | 1 | -7 | / | -17* | -16
CCS(=O)(=O)N1CC(=O)N2[C@H](CO)[C@@H](c3ccc(-c4ccccc4C)cc3)[C@@H]2C1 | / | / | / | -1 | /
C[C@H](CO)N1C[C@H](C)[C@H](CN(C)S(=O)(=O)c2ccc(Cl)cc2)Oc2ccc(NS(=O)(=O)c3ccc(F)cc3)cc2C1=O | -2 | -2 | / | -3 | 3
Cc1ccc(-c2nc(Nc3cccc(O)c3)c3ccccc3n2)cc1 | 5 | -20 | -3 | -59 | -4
O=c1cccccc1NCc1ccccc1 | 17 | -13 | 3 | -3 | /
O=C(NCc1ccc2c(c1)OCO2)c1cc(COc2c(F)cccc2F)on1 | 0 | -4 | 0 | -9 | 1
COCC#Cc1ccc2c(c1)O[C@H](CN(C)Cc1ccccn1)[C@H](C)CN([C@@H](C)CO)S2(=O)=O | / | / | / | 4 | /
Cc1sc(NC(=O)CSc2n[nH]c(N)n2)c(C#N)c1C | 40* | -31 | 1 | -9 | 2
C#CCn1c(=NC(=O)c2ccco2)sc2cccc(Cl)c21 | 2 | -13 | 0 | 12 | 31*
COCCn1c(-c2ccc(Cl)cc2)cnc1SCC(=O)NCCc1ccc(OC)c(OC)c1 | 7 | -5 | 4 | -22* | 15
SMILES | Casp6 inh | RAD52 anneal inh | NSD2 inh | rRNA inh HTS | MLL AF4-AF9 inh
CCC(=O)N1N=C(c2ccccc2)CC1c1ccccc1 (centres undefined) | 1 | -5 | 3 | -10 | 3
COCCCNCCCCOc1ccccc1-c1ccccc1 | / | / | 2 | / | /
Cc1ccc(NS(=O)(=O)c2cccc(C(=O)Nc3cccnc3)c2)c(C)c1 | 1 | -19 | 6 | -45* | 0
COC(=O)CSc1ccc2nnc(-c3ccc(F)cc3)n2n1 | 0 | 2 | -2 | 2 | 4
CO[C@H]1CN(C)C(=O)c2ccc(NC(=O)c3ccc(F)cc3)cc2OC[C@@H](C)N(C(=O)CN(C)C)C[C@H]1C | / | / | / | 3 | /
CO[C@H]1CN(C)C(=O)c2cc(NS(C)(=O)=O)ccc2OC[C@@H](C)N(Cc2ccccn2)C[C@@H]1C | / | / | / | 2 | /
C[C@H](CO)N1C[C@H](C)[C@@H](CN(C)Cc2ccc(C(F)(F)F)cc2)Oc2ccc(NC(=O)c3ccncc3)cc2CC1=O | 1 | -18 | / | -16 | 4
COc1cccc(N2[C@@H](CC(=O)O)c3ccc(/C=C/C(=O)O)cc3S2(=O)=O)c1 | 62* | -10 | / | 9 | 2
CC(/C=C1\SC(=S)N(NC(=O)c2ccc(C)cc2)C1=O)=C\c1ccccc1 | / | / | 1 | / | /
NC(=O)COC(=O)c1cccc(S(=O)(=O)N2CCN(c3ccc(F)cc3)CC2)c1 | / | -22 | -3 | 6 | -1
COc1ccccc1OCCNC(=O)c1ccccc1C | / | / | -2 | / | /
COc1ccc(C#Cc2ccc([C@@H]3[C@H]4CN(S(=O)(=O)c5cn(C)cn5)CCCCN4[C@H]3CO)cc2)cc1 | / | / | / | -4 | -6
CC(=NNC(=S)Nc1cccc(C)c1)c1ccccn1 | / | -9 | / | -10 | 4
COC(=O)c1cc(-c2c(-c3ccc4c(c3)OCO4)noc2-c2ccsc2)cc([N+](=O)[O-])c1 | -2 | -33 | / | 23 | 3
CC(C)CNC(=O)C(=O)NNC(=O)C1CCCCC1 | -5 | -8 | 3 | 12 | ?
Cc1c(Cc2ccc3c(c2)OCO3)sc(NC(=O)C2CC2)c1C(N)=O | 4 | -6 | 0 | -27* | 2
CCCNC(=O)N(C)C[C@@H]1Oc2ncc(C#Cc3ccncc3)cc2C(=O)N([C@@H](C)CO)C[C@@H]1C | 2 | -5 | / | 8 | -4
COc1ccc(C(=O)C(/C=N/O)=N/Nc2ccc(F)cc2)cc1 | -1 | -16 | 0 | -26* | 0
C[C@@H]1CN([C@H](C)CO)C(=O)c2cc(NS(=O)(=O)c3cn(C)cn3)ccc2O[C@H]1CN(C)Cc1ccc(Cl)c(Cl)c1 | 4 | -1 | / | -1 | -2
COc1cc(OC)cc(-c2nc3ccccc3c(=O)n2OC(=O)c2ccc(Br)cc2)c1 | 2 | -10 | -30 | -25* | 0
c1ccc(CSc2ncnc3sccc23)cc1 | 0 | -12 | -2 | -27* | -3
C[C@H](CO)N1C[C@H](C)[C@@H](CN(C)C(=O)C2CCCCC2)Oc2ncc(C#CC3CCCCC3)cc2C1=O | / | / | / | 3 | /
O=C(Cn1nc(CNc2ccc(Br)cc2)[n+]2c1CCCCC2)c1ccc([N+](=O)[O-])cc1 | 16 | 35 | 12 | / | 28*
Cc1noc(C)c1NC(=O)N(C)C[C@H]1Oc2ccc(NC(=O)CCCN(C)C)cc2CC(=O)N([C@@H](C)CO)C[C@@H]1C | -2 | 8 | / | 1 | 31*
COC(=O)COc1ccc(S(=O)(=O)N2CCc3ccccc3C2)cc1C | -1 | -7 | -2 | -26* | /
NC(=O)C1CC(=O)N(Cc2ccc3c(c2)OCO3)C(=Nc2ccccc2)S1 (centres undefined) | -2 | -19 | 0 | -18* | 3
CN(C)CC#Cc1ccc([C@@H]2[C@@H](CO)N3CCCCN(CC4CCOCC4)C[C@@H]23)cc1 | / | 2 | / | 5 | /
COc1ccccc1N(CC(=O)NCCSc1ccccc1)S(=O)(=O)c1ccccc1 | 3 | -11 | -1 | -31* | -1

Bioassay records: PubChem, Broad Institute
